Assay results published in PubChem BioAssay (NCATS).
Records with an inconclusive call do not appear. Where a call stands in place of a potency, no number is given. Active and inactive are the calls of the source. Calls come from the whole dose curve; as a rule, active = well fitted curve in the direction sought with a large enough effect; inconclusive = small, poorly fitted or top-dose-only effect, or another doubt; inactive = no such curve, though single readings can be large; an effect the other way counts as inactive or inconclusive. Residues, ends and D or L forms follow the SMILES beside them. *: point of attachment. Cbz = O=C(OCc1ccccc1)*

Assays:
[1] = molecular target: alpha-glucosidase (Oryza sativa, rice) (UniProt Q653V4); experiment: Counterscreen for Glucocerebrosidase Inhibitors: qHTS Assay for Rice alpha-Glucosidase at pH 5.0 (AID 997)
Summary of the method: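 Endpoint fluorogenic assay at pH 5.0: compounds (0.7 nM to 77 uM) titrated against 4 nM rice enzyme and 400 uM 4-MU-alpha-glucoside for 20 min at room temperature; NaOH/glycine stop, read ex 365/em 440 nm, Hill-fitted AC50.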

[2] = Counterscreen for APE1 Inhibitors: Fluorescent Dye Displacement Validation Assay (AID 1707)
Summary of the method: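 Endpoint fluorescence read at 480 nm excitation / 540 nm emission; DNA-binding compounds lower signal by displacing 250 nM Thiazole Orange from 50 nM dsDNA containing a tetrahydrofuran abasic site, Tris-HCl pH7.5 buffer with NaCl and MgCl2.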

[3] = molecular target: Endonuclease 4 (Escherichia coli (strain K12)) (UniProt P0A6C1); experiment: Counterscreen for APE1 Inhibitors: qHTS Validation Assay for Inhibitors of Endonuclease IV (AID 1708)
Summary of the method: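 Enzyme (2 nM) + compound, 15 min RT; add 50 nM TAMRA/BHQ-2 THF-site dsDNA; kinetic read ex525/em598, 3 reads/60 s; activity = read 3 − read 1. Buffer Tris pH 7.5, 50 mM NaCl, 2 mM MgCl2, DTT, Tween-20.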

[4] = qHTS for differential inhibitors of proliferation of Plasmodium falciparum line 7G8 (AID 1815);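 note: parasite growth measured after three days of incubation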; note: potency is the fitted concentration of half-maximal effect
[5] = qHTS for differential inhibitors of proliferation of Plasmodium falciparum line GB4 (AID 1816); details: Potency: Plasmodium falciparum GB4 proliferation inhibition;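 note: parasite growth measured after 72 h incubation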; note: potency is the fitted concentration of half-maximal effect
[6] = qHTS for differential inhibitors of proliferation of Plasmodium falciparum line 3D7 (AID 1876); note: potency is the fitted concentration of half-maximal effect
[7] = molecular target: DNA repair nuclease/redox regulator APEX1 (Homo sapiens) (UniProt P27695); experiment: qHTS Validation Assay for Inhibitors of the Human Apurinic/apyrimidinic Endonuclease 1 (APE1) (AID 1705;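 note: TAMRA fluorescence gain over two minutes as APE1 cuts a quenched THF abasic duplex; series mostly up to about 57 µM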)
DNA repair nuclease/redox regulator APEX1 (Homo sapiens), sequence (P27695 whole entry, looked up): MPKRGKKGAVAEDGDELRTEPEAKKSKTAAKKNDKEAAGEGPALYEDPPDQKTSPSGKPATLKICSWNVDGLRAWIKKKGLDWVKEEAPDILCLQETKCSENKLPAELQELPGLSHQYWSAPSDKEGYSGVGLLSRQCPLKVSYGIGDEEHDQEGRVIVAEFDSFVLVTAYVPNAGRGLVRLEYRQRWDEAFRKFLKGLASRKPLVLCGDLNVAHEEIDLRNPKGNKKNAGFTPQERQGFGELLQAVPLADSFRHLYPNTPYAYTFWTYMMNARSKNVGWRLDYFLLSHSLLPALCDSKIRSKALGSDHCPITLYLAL
Summary of the method: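 qHTS, 1536-well. APE1 + cpd 15 min RT → 50 nM TAMRA/BHQ-2 THF-abasic dsDNA substrate → kinetic fluorescence, 3 reads/60 s; delta(read3−read1) = reaction progress. No-enzyme buffer = negative control.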

Row | SMILES | outcome [1] | Potency [2] | Potency [3] | Potency [4] | Potency [5] | Potency [6] | Potency [7]
1 | CCCCCCCCCCCCCCSCC(=O)O | inactive | inactive | inactive | inactive | inactive | inactive | 
2 | NC(=O)CNCCC(c1ccccc1)c1ccccc1 | inactive | inactive | inactive | 4.47 µM (active) |  |  | inactive
3 | S=C(S)N1CCCC1 | inactive | inactive | inactive |  |  |  | inactive
4 | NC1(C(=O)O)CC1 | inactive | inactive | inactive |  |  | 11.2 µM (active) | 
5 | Cc1ccccc1/C=C/C1=NCCN1 |  | inactive |  | 8.91 µM (active) | 11.2 µM (active) |  | inactive
6 | O=C1Nc2ccc(I)cc2/C1=C/c1cc(Br)c(O)c(Br)c1 | inactive | inactive | inactive | 8.91 µM (active) | 14.1 µM (active) | 14.1 µM (active) | 
7 | Fc1ccc(CN(C2=NCCN2)c2c(Cl)cccc2Cl)cc1 | inactive | inactive | inactive | 6.31 µM (active) | 5.62 µM (active) | 11.2 µM (active) | inactive
8 | Nc1ncnc2c1c(-c1ccc(Oc3ccccc3)cc1)cn2C1CCCC1 | inactive | inactive |  | 4.47 µM (active) | 2.51 µM (active) | 10 µM (active) | inactive
9 | O=C1OC(=O)C2C3CCC(O3)C12 (centres undefined) |  | inactive | inactive | inactive |  | inactive | inactive
10 | C=C1C(=O)O[C@@H]2[C@H]3O[C@]3(C)CCC=C(C)CC[C@@H]12 |  | inactive |  | 11.2 µM (active) |  |  | inactive
11 | O=c1oc(Cl)c(Cl)c2ccccc12 | inactive | inactive |  |  | inactive | inactive | inactive
12 | COc1cc([C@@H]2c3cc4c(cc3[C@H](O)C3COC(=O)[C@@H]32)OCO4)cc(OC)c1OC (some centres undefined) |  | inactive |  |  |  |  | 
13 | Nc1nc2ccc(Cl)cc2c2nc(-c3ccco3)nn12 | inactive |  | inactive |  |  |  | inactive
14 | CC(C)[C@H](NC(=O)OCc1ccccc1)C(=O)N[C@H](C=O)Cc1ccccc1 (Cbz-Val-Phe-aldehyde) | inactive | inactive | inactive | 7.08 µM (active) | 4.47 µM (active) | 2.82 µM (active) | inactive
15 | CCCn1c(=O)c2[nH]c(C3CCCC3)nc2n(CCC)c1=O | inactive | inactive | inactive |  |  |  | inactive
16 | Nc1ncnc2c1ncn2C1CCCC1 | inactive | inactive | inactive | inactive |  |  | inactive
17 | CC(=O)[C@H]1CCC2C3CC=C4C[C@@H](OS(=O)(=O)O)CC[C@]4(C)C3CC[C@@]21C (some centres undefined) |  |  | inactive | inactive | inactive | inactive | 
18 | CCCCCCCC/C=C\CCCCCCCC(=O)NCCc1ccc(O)c(O)c1 | inactive |  |  | 7.08 µM (active) | 11.2 µM (active) | 8.91 µM (active) | inactive
19 | NCC(O)C1CCCCCCC1 (centres undefined) |  | inactive | inactive | 12.6 µM (active) | 5.62 µM (active) | inactive | 
20 | COc1ccccc1N1CCN(CCN(C(=O)c2ccc(F)cc2)c2ccccn2)CC1 | inactive | inactive | inactive |  |  |  | inactive
21 | CCCCC[C@H](CC(=O)NO)C(=O)N[C@H](C(=O)N1CCC[C@H]1CO)C(C)C |  | inactive | inactive | 2.24 µM (active) | 2 µM (active) | 1.78 µM (active) | inactive
